{"source": "the supplement of paper PMC8728848", "assay_in_all_cases": "glycan array binding signal (z-score within array); higher = stronger binding", "details_in_all_cases": "glycan notation: IUPAC condensed, linker removed", "key": {"[1]": {"biological_target": "Fuc(a1-2)Gal(b1-3)GlcNAc", "method_in_brief": "(§1)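 The Consortium for Functional Glycomics database supplied 3228 glycan arrays, of which those lacking an available protein sequence were dropped. The binding signal, a within-array Z-score, was averaged across arrays of the same protein sequence and across linkers. Negative scores can be read as non-binding.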"}, "[2]": {"biological_target": "Fuc(a1-2)Gal(b1-3)GlcNAc(b1-3)Gal(b1-4)Glc", "method_in_brief": "as §1"}, "[3]": {"biological_target": "Fuc(a1-2)Gal(b1-4)Glc", "method_in_brief": "as §1"}, "[4]": {"biological_target": "Fuc(a1-2)Gal(b1-4)GlcNAc(b1-2)Man(a1-3)[Fuc(a1-2)Gal(b1-4)GlcNAc(b1-2)Man(a1-6)]Man(b1-4)GlcNAc(b1-4)[Fuc(a1-6)]GlcNAc", "method_in_brief": "as §1"}, "[5]": {"biological_target": "Fuc(a1-2)Gal(b1-4)GlcNAc(b1-2)[Fuc(a1-2)Gal(b1-4)GlcNAc(b1-4)]Man(a1-3)[Fuc(a1-2)Gal(b1-4)GlcNAc(b1-2)Man(a1-6)]Man(b1-4)GlcNAc(b1-4)GlcNAc", "method_in_brief": "as §1"}, "[6]": {"biological_target": "Fuc(a1-2)Gal(b1-4)GlcNAc(b1-3)[Fuc(a1-3)[Gal(b1-4)]GlcNAc(b1-6)]Gal(b1-4)Glc", "method_in_brief": "as §1"}, "[7]": {"biological_target": "Fuc(a1-2)Gal(b1-4)[Fuc(a1-3)]GlcNAc(b1-2)Man(a1-3)[Fuc(a1-2)Gal(b1-4)[Fuc(a1-3)]GlcNAc(b1-2)Man(a1-6)]Man(b1-4)GlcNAc(b1-4)[Fuc(a1-6)]GlcNAc", "method_in_brief": "as §1"}, "[8]": {"biological_target": "Fuc(a1-2)[Gal(a1-3)]Gal(b1-3)GlcNAc(b1-3)GalNAc", "method_in_brief": "as §1"}, "[9]": {"biological_target": "Fuc(a1-2)[Gal(a1-3)]Gal(b1-4)[Fuc(a1-3)]GlcNAc", "method_in_brief": "as §1"}, "[10]": {"biological_target": "Fuc(a1-2)[GalNAc(a1-4)]Gal(b1-4)GlcNAc", "method_in_brief": "as §1"}, "[11]": {"biological_target": "Fuc(a1-3)[Gal(b1-4)]GlcNAc(b1-2)Man(a1-3)[Fuc(a1-3)[Gal(b1-4)]GlcNAc(b1-2)Man(a1-6)]Man(b1-4)GlcNAc(b1-4)GlcNAc", "method_in_brief": "as §1"}, "[12]": {"biological_target": "Fuc(a1-3)[Gal(b1-4)]GlcNAc(b1-3)GalNAc", "method_in_brief": "as §1"}, "[13]": {"biological_target": "Fuc(a1-3)[Gal3S(b1-4)]GlcNAc6S", "method_in_brief": "as §1"}, "[14]": {"biological_target": "Gal(a1-3)Gal(b1-3)GlcNAc(b1-2)Man", "method_in_brief": "as §1"}, "[15]": {"biological_target": "Gal(a1-3)Gal(b1-4)GlcNAc(b1-3)GalNAc", "method_in_brief": "as §1"}, "[16]": {"biological_target": "Gal(a1-3)[Gal(a1-4)]Gal(b1-4)GlcNAc", "method_in_brief": "as §1"}, "[17]": {"biological_target": "Gal(a1-4)Gal(b1-4)GlcNAc(b1-2)Man(a1-3)[Gal(a1-4)Gal(b1-4)GlcNAc(b1-2)Man(a1-6)]Man(b1-4)GlcNAc(b1-4)GlcNAc", "method_in_brief": "as §1"}, "[18]": {"biological_target": "Gal(b1-3)Gal(b1-4)GlcNAc", "method_in_brief": "as §1"}, "[19]": {"biological_target": "Gal(b1-3)GlcNAc(b1-2)Man(a1-3)[Gal(b1-3)GlcNAc(b1-2)Man(a1-6)]Man(b1-4)GlcNAc(b1-4)GlcNAc", "method_in_brief": "as §1"}, "[20]": {"biological_target": "Gal(b1-3)[Fuc(a1-4)]GlcNAc(b1-3)Gal(b1-4)[Fuc(a1-3)]GlcNAc", "method_in_brief": "as §1"}, "[21]": {"biological_target": "Gal(b1-4)GalNAc(b1-3)[Fuc(a1-2)]Gal(b1-4)GlcNAc", "method_in_brief": "as §1"}, "[22]": {"biological_target": "Gal(b1-4)GlcNAc(b1-2)[Gal(b1-4)GlcNAc(b1-6)]Man(a1-6)[GlcNAc(b1-4)][Gal(b1-4)GlcNAc(b1-2)[Gal(b1-4)GlcNAc(b1-4)]Man(a1-3)]Man(b1-4)GlcNAc(b1-4)[Fuc(a1-6)]GlcNAc", "method_in_brief": "as §1"}, "[23]": {"biological_target": "Gal(b1-4)GlcNAc(b1-3)Gal(b1-4)GlcNAc(b1-3)Gal(b1-4)GlcNAc(b1-3)Gal(b1-4)GlcNAc(b1-3)Gal(b1-4)GlcNAc(b1-3)Gal(b1-4)GlcNAc(b1-2)Man(a1-3)[Gal(b1-4)GlcNAc(b1-3)Gal(b1-4)GlcNAc(b1-3)Gal(b1-4)GlcNAc(b1-3)Gal(b1-4)GlcNAc(b1-3)Gal(b1-4)GlcNAc(b1-3)Gal(b1-4)GlcNAc(b1-2)Man(a1-6)]Man(b1-4)GlcNAc(b1-4)GlcNAc", "method_in_brief": "as §1"}, "[24]": {"biological_target": "Gal3S(b1-4)[Fuc(a1-3)]Glc6S", "method_in_brief": "as §1"}, "[25]": {"biological_target": "Gal3S6S(b1-4)GlcNAc6S", "method_in_brief": "as §1"}, "[26]": {"biological_target": "Gal6S(b1-3)GlcNAc", "method_in_brief": "as §1"}, "[27]": {"biological_target": "GalNAc(b1-3)GalNAc", "method_in_brief": "as §1"}}, "note": "Many of the other results were omitted from the sample, so the strongest signals are more common in it than they were."}
{"binder": "PX9937D-bvu-500-26-500 (Bacteroides vulgatus) (protein) DPVSDITDLNYWKTPEQFDSFVFGLHSRFRSHSWNMFLLGEARSDVFGGIPFGGEATQGMERFPYNTLNAENPGISGFGDLYQNINQMNLFISRTLHTDVLTESARNYYLGQVYGLRAYYMYQLYRSWGDVVFTEEPSLGFEVGKLAKAATPAAEIFEQVKKDIESSLSYFGSDYTIKEKKSLWSKAATLMLKADVYLWSAHRDGGEGDARTAKNALVDIQNNISRSNLDLMDTYQGVFAYDNKGNKEIIFTIHNELFEYNLWNGNNDLFPQADYLGKFYNADGTLINTSVENNFGIMRLMVKLENFKKFLPGDTRRDVTLKDVYNKVENGKLELVGVYPHKYWGVMNGSTRVRCDDYPIYRYSDLLLMLAEAKVLLGEDPATEINRVRRRAFGDAYDASTVGFPNQEVDKRPADAVLQERLFEFMLEGKRWYDLRRFGDSYVLDYTPAEPARLLWPINQGALTNNPLLKQTVGY", "values": [{"measurement": "glycan array binding signal (z-score)", "setting": "[1]", "result": -0.32}, {"measurement": "glycan array binding signal (z-score)", "setting": "[2]", "result": -0.541}, {"measurement": "glycan array binding signal (z-score)", "setting": "[3]", "result": -0.401}, {"measurement": "glycan array binding signal (z-score)", "setting": "[4]", "result": 2.63}, {"measurement": "glycan array binding signal (z-score)", "setting": "[5]", "result": 0.277}, {"measurement": "glycan array binding signal (z-score)", "setting": "[6]", "result": -0.243}, {"measurement": "glycan array binding signal (z-score)", "setting": "[7]", "result": 5.16}, {"measurement": "glycan array binding signal (z-score)", "setting": "[8]", "result": -0.226}, {"measurement": "glycan array binding signal (z-score)", "setting": "[9]", "result": -0.096}, {"measurement": "glycan array binding signal (z-score)", "setting": "[10]", "result": 1.69}, {"measurement": "glycan array binding signal (z-score)", "setting": "[11]", "result": 6.27}, {"measurement": "glycan array binding signal (z-score)", "setting": "[12]", "result": -0.063}, {"measurement": "glycan array binding signal (z-score)", "setting": "[13]", "result": 0.002}, {"measurement": "glycan array binding signal (z-score)", "setting": "[14]", "result": 4.49}, {"measurement": "glycan array binding signal (z-score)", "setting": "[15]", "result": -0.404}, {"measurement": "glycan array binding signal (z-score)", "setting": "[16]", "result": 2.38}, {"measurement": "glycan array binding signal (z-score)", "setting": "[17]", "result": 9.96}, {"measurement": "glycan array binding signal (z-score)", "setting": "[18]", "result": -0.412}, {"measurement": "glycan array binding signal (z-score)", "setting": "[19]", "result": 4.38}, {"measurement": "glycan array binding signal (z-score)", "setting": "[20]", "result": -0.383}, {"measurement": "glycan array binding signal (z-score)", "setting": "[21]", "result": -0.3}, {"measurement": "glycan array binding signal (z-score)", "setting": "[22]", "result": 5.5}, {"measurement": "glycan array binding signal (z-score)", "setting": "[23]", "result": 2.58}, {"measurement": "glycan array binding signal (z-score)", "setting": "[24]", "result": 0.78}, {"measurement": "glycan array binding signal (z-score)", "setting": "[25]", "result": 0.182}, {"measurement": "glycan array binding signal (z-score)", "setting": "[26]", "result": 1.2}, {"measurement": "glycan array binding signal (z-score)", "setting": "[27]", "result": -0.663}]}
